Test results reported in PubChem BioAssay (NCI).
The panel holds about 83,000 compounds, 20% with a hit somewhere; the sample as a whole holds those more often.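 Testing used 96-well plates and a 48-hour single-concentration exposure. Example: -40 means 40% of the starting cells died.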 Unmarked numbers belong to inactive results. Active and inactive are the calls of the source. The calls were made as follows: active = growth percent below 10; inactive = the rest.

What was measured:
Assay in all cases: NCI-60 one-dose screen, 48 h (100 = growth as untreated, 0 = no growth, -100 = all killed)
Conditions in all cases: 10 µM unless noted
[1] = tested on: NCI-H23 lung
[2] = tested on: NCI-H226 lung
[3] = tested on: NCI-H322M lung
[4] = tested on: HOP-62 NSCLC
[5] = tested on: NCI-H460 lung
[6] = tested on: HOP-92 NSCLC
[7] = tested on: NCI-H522 lung
[8] = tested on: A549/ATCC NSCLC
[9] = tested on: 786-0 renal
[10] = tested on: COLO 205 colon
[11] = tested on: DU-145 prostate
[12] = tested on: K-562 leukemia
[13] = tested on: MALME-3M melanoma
[14] = tested on: MDA-MB-231 breast
[15] = tested on: RXF 393 renal
[16] = tested on: SF-268 CNS
[17] = tested on: SF-295 CNS
[18] = tested on: SF-539 CNS
[19] = tested on: UACC-257 melanoma
[20] = tested on: M14 melanoma

## COc1ccc(-c2cc(-c3ccccc3)nc(SCCCCCC(=O)NO)n2)cc1
[1]
  growth: 61.7%
[2]
  growth: 80.3%
[3]
  growth: 74.3%
[4]
  growth: 51.5%
[5]
  growth: 51.9%
[6]
  growth: 40.5%
[7]
  growth: 10.1%
[8]
  growth: 59.3%
[9]
  growth: 88%
[10]
  growth: 38.1%
[11]
  growth: 61.2%
[12]
  growth: 26.4%
[13]
  growth: 21.5%
[14]
  growth: 59.2%
[15]
  growth: 39.2%
[16]
  growth: 98.9%
[17]
  growth: 60.4%
[18]
  growth: 68.1%
[19]
  growth: 36.5%
[20]
  growth: 52%

## O=C(N=c1n(-c2ccccc2)nc2n1CCN2C1=NCCN1)c1ccc(Cl)cc1
[1]
  growth: 86.9%
[2]
  growth: 93.3%
[3]
  growth: 91.2%
[4]
  growth: 91.6%
[5]
  growth: 77.3%
[6]
  growth: 61%
[7]
  growth: 95.9%
[8]
  growth: 83.4%
[9]
  growth: 104%
[10]
  growth: 62.2%
[11]
  growth: 95.7%
[12]
  growth: 71.9%
[13]
  growth: 91.3%
[14]
  growth: 69.5%
[15]
  growth: 61.9%
[16]
  growth: 83.8%
[17]
  growth: 97.1%
[18]
  growth: 77.8%
[19]
  growth: 102%
[20]
  growth: 107%

## O=C1NC(=O)C(Cc2ccccc2)(Cc2ccccc2)N1
[1]
  growth: 101%
[2]
  growth: 90.4%
[3]
  growth: 106%
[4]
  growth: 84.9%
[5]
  growth: 104%
[6]
  growth: 87.5%
[7]
  growth: 97.5%
[8]
  growth: 102%
[9]
  growth: 90.9%
[10]
  growth: 107%
[11]
  growth: 111%
[12]
  growth: 108%
[13]
  growth: 109%
[14]
  growth: 98.4%
[15]
  growth: 117%
[16]
  growth: 95.1%
[17]
  growth: 94.2%
[18]
  growth: 102%
[19]
  growth: 105%
[20]
  growth: 93.9%

## C[N+](C)(C)c1ncnc2[n-]cnc12
[1]
  growth: 57.8%
[2]
  growth: 90.4%
[3]
  growth: 105%
[4]
  growth: 105%
[5]
  growth: 100%
[6]
  growth: 83.2%
[7]
  growth: 68.9%
[8]
  growth: 100%
[9]
  growth: 72.7%
[10]
  growth: 103%
[11]
  growth: 99%
[12]
  growth: 101%
[13]
  growth: 98.3%
[14]
  growth: 86.5%
[15]
  growth: 97%
[16]
  growth: 91%
[17]
  growth: 88.7%
[18]
  growth: 89.5%
[19]
  growth: -29.9% (active)
[20]
  growth: 89.9%

## O=C(N=c1n(-c2ccccc2)nc2n1CCN2C1=NCCN1C(=O)c1ccc(Cl)cc1)c1ccc(Cl)cc1
[1]
  growth: 75.9%
[2]
  growth: 93.2%
[3]
  growth: 86.9%
[4]
  growth: 93.5%
[5]
  growth: 60.6%
[6]
  growth: 120%
[7]
  growth: 64.2%
[8]
  growth: 65.4%
[9]
  growth: 83.1%
[10]
  growth: 75.1%
[11]
  growth: 92.2%
[12]
  growth: 47.1%
[13]
  growth: 91.2%
[14]
  growth: 82.4%
[15]
  growth: 48.6%
[16]
  growth: 72.9%
[17]
  growth: 86.2%
[18]
  growth: 80.2%
[19]
  growth: 103%
[20]
  growth: 62.5%

## Cn1cc(-c2noc(C(=O)c3cn(C)c4ncccc34)n2)c2ccccc21
[1]
  growth: 92.3%
[2]
  growth: 89.4%
[3]
  growth: 95.5%
[4]
  growth: 95%
[5]
  growth: 99.3%
[6]
  growth: 41.4%
[7]
  growth: 81.1%
[8]
  growth: 100%
[9]
  growth: 94.5%
[10]
  growth: 99.8%
[11]
  growth: 87.4%
[12]
  growth: 76.1%
[13]
  growth: 72.5%
[14]
  growth: 70.3%
[15]
  growth: 88.5%
[16]
  growth: 99.3%
[17]
  growth: 101%
[18]
  growth: 90.2%
[19]
  growth: 103%
[20]
  growth: 98.7%

## O=C(N/N=C1\c2ccccc2-c2cccc(C(=O)O)c21)c1ccc(O)cc1
[1]
  growth: 98.2%
[2]
  growth: 89.6%
[3]
  growth: 86.4%
[4]
  growth: 93.8%
[5]
  growth: 96.6%
[6]
  growth: 78.6%
[7]
  growth: 86.5%
[8]
  growth: 95.8%
[9]
  growth: 97.5%
[10]
  growth: 107%
[11]
  growth: 101%
[12]
  growth: 105%
[13]
  growth: 88.2%
[14]
  growth: 92.2%
[15]
  growth: 97.6%
[16]
  growth: 96.6%
[17]
  growth: 102%
[18]
  growth: 97.7%
[19]
  growth: 99.5%
[20]
  growth: 98%

## CC1=CC[C@@H]2C(C)(C)C(=O)CC[C@@]2(C)[C@@H]1COc1ccc2ccc(=O)oc2c1
[1]
  growth: 83%
[2]
  growth: 43.8%
[3]
  growth: 89.3%
[4]
  growth: 97.5%
[5]
  growth: 89.2%
[6]
  growth: 73.9%
[7]
  growth: 53.6%
[8]
  growth: 62.2%
[9]
  growth: 89.9%
[10]
  growth: 71.1%
[11]
  growth: 88.3%
[12]
  growth: 60.1%
[13]
  growth: 78%
[14]
  growth: 89.4%
[15]
  growth: 68.6%
[16]
  growth: 86.4%
[17]
  growth: 69%
[18]
  growth: 87.5%
[19]
  growth: 91.4%
[20]
  growth: 89%

## CC1(C)CC(=O)c2c(ccc(C(=O)C[C@@H](N)CO)c2N)O1
[1]
  growth: 45.9%
[2]
  growth: 27.5%
[3]
  growth: 5.96% (active)
[4]
  growth: 2.01% (active)
[5]
  growth: 4.1% (active)
[6]
  growth: 82.7%
[7]
  growth: 20.1%
[8]
  growth: 15.3%
[9]
  growth: 66.7%
[10]
  growth: 17.9%
[11]
  growth: 18.2%
[12]
  growth: 25.9%
[13]
  growth: 51.2%
[14]
  growth: 20.4%
[15]
  growth: 16.6%
[16]
  growth: 14.9%
[17]
  growth: 21.2%
[18]
  growth: -3.9% (active)
[19]
  growth: 16.6%
[20]
  growth: -37.5% (active)

## O=C1Nc2ccccc2/C1=C/C(=O)c1ccc(N2CCCC2)cc1
[1]
  growth: 31.8%
[2]
  growth: 73.4%
[3]
  growth: 81.8%
[4]
  growth: 33.4%
[5]
  growth: 9.75% (active)
[6]
  growth: 40.4%
[7]
  growth: -2.44% (active)
[8]
  growth: 54.4%
[9]
  growth: 100%
[10]
  growth: 8.29% (active)
[11]
  growth: 12.3%
[12]
  growth: 14.3%
[13]
  growth: 39.3%
[14]
  growth: 47.2%
[15]
  growth: 20.6%
[16]
  growth: 21.9%
[17]
  growth: 68.8%
[18]
  growth: 4.58% (active)
[19]
  growth: 78.1%
[20]
  growth: 108%

## Cc1cc[n+](CCCCCCCCCC[n+]2ccc(C)cc2)cc1
[1]
  growth: 68.8%
[2]
  growth: 68.3%
[3]
  growth: 109%
[4]
  growth: 87.7%
[5]
  growth: 98.7%
[6]
  growth: 99.8%
[7]
  growth: 91.6%
[8]
  growth: 73.3%
[9]
  growth: 97.5%
[10]
  growth: 103%
[11]
  growth: 93.7%
[12]
  growth: 79.8%
[13]
  growth: 113%
[14]
  growth: 105%
[15]
  growth: 127%
[16]
  growth: 93.4%
[17]
  growth: 73.1%
[18]
  growth: 99.2%
[19]
  growth: 106%
[20]
  growth: 97.7%

## CC1(C)C(=NO)C(C)(C)C1=NO
[1]
  growth: 111%
[2]
  growth: 103%
[3]
  growth: 99.6%
[4]
  growth: 117%
[5]
  growth: 105%
[6]
  growth: 88.7%
[7]
  growth: 94.1%
[8]
  growth: 103%
[9]
  growth: 110%
[10]
  growth: 116%
[11]
  growth: 114%
[12]
  growth: 98.8%
[13]
  growth: 116%
[14]
  growth: 123%
[15]
  growth: 112%
[16]
  growth: 103%
[17]
  growth: 108%
[18]
  growth: 117%
[19]
  growth: 95.4%
[20]
  growth: 99.5%

## Clc1ccc(N2CCN(CCCN3CCN(c4cccc(Cl)c4)CC3)CC2)cc1
[1]
  growth: 50.8%
[2]
  growth: 90.5%
[3]
  growth: 78.3%
[4]
  growth: 67.7%
[5]
  growth: 49.5%
[6]
  growth: 42.7%
[7]
  growth: 59.5%
[8]
  growth: 58.3%
[9]
  growth: 62.4%
[10]
  growth: 42.3%
[11]
  growth: 79.7%
[12]
  growth: 38.8%
[13]
  growth: 52.8%
[14]
  growth: 50.6%
[15]
  growth: 41%
[16]
  growth: 79.2%
[17]
  growth: 51.7%
[18]
  growth: 56.4%
[19]
  growth: 37.4%
[20]
  growth: 44.1%

## C#CCOc1ccc(C2=NN(CC3CC3)C3N=C(Cl)c4ncn(CC5CC5)c4N23)cc1OCC#C (stereo not given)
[1]
  growth: 85.7%
[2]
  growth: 76.4%
[3]
  growth: 76.1%
[4]
  growth: 83.8%
[5]
  growth: 69.6%
[6]
  growth: 61.7%
[7]
  growth: 60.6%
[8]
  growth: 71.4%
[9]
  growth: 93.6%
[10]
  growth: 78.9%
[11]
  growth: 69%
[12]
  growth: 48.6%
[13]
  growth: 83.5%
[14]
  growth: 87.5%
[15]
  growth: 51.2%
[16]
  growth: 96.8%
[17]
  growth: 88%
[18]
  growth: 90%
[19]
  growth: 98.8%
[20]
  growth: 74.3%

## CC(C)=CCC[C@](C)(O)[C@H]1CC[C@]2(C)[C@@H]1CC[C@@H]1[C@@]3(C)CC/C(=N/O)C(C)(C)[C@@H]3CC[C@]12C
[1]
  growth: -56.9% [100 µM] (active)
[2]
  growth: 11.3% [100 µM]
[3]
  growth: -1.07% [100 µM] (active)
[4]
  growth: -50.9% [100 µM] (active)
[5]
  growth: -7.45% [100 µM] (active)
[6]
  growth: -62% [100 µM] (active)
[7]
  growth: -28.9% [100 µM] (active)
[8]
  growth: -70.4% [100 µM] (active)
[9]
  growth: -21.1% [100 µM] (active)
[10]
  growth: -43.5% [100 µM] (active)
[11]
  growth: -15.4% [100 µM] (active)
[12]
  growth: 10.9% [100 µM]
[13]
  growth: -69.7% [100 µM] (active)
[14]
  growth: -34.2% [100 µM] (active)
[15]
  growth: -32.5% [100 µM] (active)
[16]
  growth: 11.5% [100 µM]
[17]
  growth: -66.5% [100 µM] (active)
[18]
  growth: -53.9% [100 µM] (active)
[19]
  growth: 19.8% [100 µM]
[20]
  growth: -13.6% [100 µM] (active)
